PubChem BioAssay (NCATS)
Results filed as inconclusive are left out. Activity calls are given as the source filed them. Calls come from the whole dose curve; as a rule, active = well fitted inhibition curve with a large enough effect; inconclusive = small, poorly fitted or top-dose-only effect; inactive = flat fitted curve, though single readings scatter.

Molecular target: Lysine-specific demethylase 5B (Homo sapiens) (UniProt Q9UGL1)
Experiment: Optimization screen for KDM5B Histone Demethylases FDH coupled qHTS against the LOPAC library (AID 1347166)
Conditions: KDM5B demethylation, FDH-coupled NADH fluorescence (FDH is formaldehyde dehydrogenase); series mostly up to 57.5 µM
Procedure, shortened: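 KDM5BDeltaAP (200nM final) preincubated 10 min with compound, then 12.5uM H3K4Me3, 25uM a-ketoglutarate, ascorbate, Fe(II), NAD+ and FDH added; 50mM HEPES pH 7.5, 0.01% Tween-20. NADH fluorescence (340/450 nm) change over 30 min, room temperature.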

Chain of Lysine-specific demethylase 5B (Homo sapiens) (Q9UGL1 whole entry, looked up): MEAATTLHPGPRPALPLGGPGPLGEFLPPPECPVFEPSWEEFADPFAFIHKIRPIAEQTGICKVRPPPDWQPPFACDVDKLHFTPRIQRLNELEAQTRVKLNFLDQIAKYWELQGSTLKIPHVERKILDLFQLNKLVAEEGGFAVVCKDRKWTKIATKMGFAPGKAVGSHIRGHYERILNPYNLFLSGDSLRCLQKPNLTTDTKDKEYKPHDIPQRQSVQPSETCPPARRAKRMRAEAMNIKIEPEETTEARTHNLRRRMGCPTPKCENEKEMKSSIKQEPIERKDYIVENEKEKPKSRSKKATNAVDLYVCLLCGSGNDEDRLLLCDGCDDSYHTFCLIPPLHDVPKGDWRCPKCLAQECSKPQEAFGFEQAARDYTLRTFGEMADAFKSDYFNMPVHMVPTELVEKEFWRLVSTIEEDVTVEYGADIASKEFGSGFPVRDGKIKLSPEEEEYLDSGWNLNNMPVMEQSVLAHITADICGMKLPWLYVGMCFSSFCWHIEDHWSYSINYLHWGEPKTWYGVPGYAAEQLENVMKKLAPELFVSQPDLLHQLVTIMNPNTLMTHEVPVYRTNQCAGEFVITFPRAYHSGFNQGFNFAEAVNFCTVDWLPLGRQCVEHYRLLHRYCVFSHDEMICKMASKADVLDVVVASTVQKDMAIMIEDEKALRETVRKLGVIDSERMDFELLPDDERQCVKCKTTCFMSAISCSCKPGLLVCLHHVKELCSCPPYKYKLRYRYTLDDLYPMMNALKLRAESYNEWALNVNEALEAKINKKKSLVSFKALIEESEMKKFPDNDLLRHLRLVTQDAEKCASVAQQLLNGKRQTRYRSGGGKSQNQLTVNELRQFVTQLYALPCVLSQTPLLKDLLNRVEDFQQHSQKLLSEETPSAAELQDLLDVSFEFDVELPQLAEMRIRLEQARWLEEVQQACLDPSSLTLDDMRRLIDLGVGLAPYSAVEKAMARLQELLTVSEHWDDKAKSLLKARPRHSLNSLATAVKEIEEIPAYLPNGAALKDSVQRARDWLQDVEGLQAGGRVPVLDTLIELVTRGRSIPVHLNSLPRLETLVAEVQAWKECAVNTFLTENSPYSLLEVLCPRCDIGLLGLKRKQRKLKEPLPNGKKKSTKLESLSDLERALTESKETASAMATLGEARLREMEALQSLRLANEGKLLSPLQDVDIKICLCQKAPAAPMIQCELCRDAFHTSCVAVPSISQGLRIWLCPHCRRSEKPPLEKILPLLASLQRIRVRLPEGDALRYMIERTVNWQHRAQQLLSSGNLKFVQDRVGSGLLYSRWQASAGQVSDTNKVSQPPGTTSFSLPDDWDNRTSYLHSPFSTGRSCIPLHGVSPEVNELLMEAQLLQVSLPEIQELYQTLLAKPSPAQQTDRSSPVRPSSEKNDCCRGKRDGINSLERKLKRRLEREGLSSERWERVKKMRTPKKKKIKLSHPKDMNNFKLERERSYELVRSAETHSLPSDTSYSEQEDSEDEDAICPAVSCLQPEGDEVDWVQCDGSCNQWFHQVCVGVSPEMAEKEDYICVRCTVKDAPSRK

**Q.** For `Clc1ccc(N2CCN(Cc3c[nH]c4ncccc34)CC2)cc1`, which outcome is on record?
**A.** Its outcome is “inactive”.

**Q.** How did the outcome turn out when `CN1CCc2cccc3c2C1Cc1ccc(O)c(O)c1-3` (configuration not stated) was run?
**A.** Its outcome is “inactive”.

**Q.** With `NC(CCCP(=O)(O)O)C(=O)O` (configuration not stated) as the compound, how does the outcome read?
**A.** Its outcome is “inactive”.

**Q.** With `CCCCCCCCCCCCCCCC(=O)NCC(COP(=O)([O-])OCC[N+](C)(C)C)OCC` (configuration not stated) as the compound, how does the outcome read?
**A.** Its outcome is “inactive”.

**Q.** With `NCCNC(=O)c1ncsc1-c1cccc(F)c1` as the compound, how does the outcome read?
**A.** The outcome was “inactive”.

**Q.** With `COc1ccccc1N1CCN(CCN(C(=O)c2ccc(I)cc2)c2ccccn2)CC1` as the compound, how does the outcome read?
**A.** Its outcome is “inactive”.

**Q.** Which outcome does the source give for `NC(=S)c1ccc[n+]([C@@H]2O[C@@H](COP(=O)([O-])OP(=O)(O)OC[C@H]3O[C@@H](n4cnc5c(N)ncnc54)[C@H](OP(=O)(O)O)[C@@H]3O)C(O)C2O)c1` (some centres not stated) here?
**A.** The outcome was “inactive”.

**Q.** `C[N+]1(C)C2CC(OC(=O)[C@H](CO)c3ccccc3)CC1C1OC12` (some centres not stated) was tested. Which outcome did it give?
**A.** The outcome was “inactive”.

**Q.** `Cn1cc(C2=C(c3ccc(Cl)cc3Cl)C(=O)NC2=O)c2ccccc21` was tested. Which outcome did it give?
**A.** Its outcome is “inactive”.

**Q.** For `CN(C)c1nc(N)c(C(=O)N=C(N)N)nc1Cl`, which outcome is on record?
**A.** Its outcome is “inactive”.

**Q.** How did the outcome turn out when `Cc1cc(NC2CCCCC2)nc(-n2nc(C)cc2C)n1` was run?
**A.** The outcome was “inactive”.

**Q.** `O=C(O)CC1CC(c2ccccc2)=NO1` (configuration not stated) was tested. Which outcome did it give?
**A.** Its outcome is “inactive”.

**Q.** `O=C(/C=C/c1ccc(O)c(O)c1)OCCc1ccccc1` was tested. Which outcome did it give?
**A.** Its outcome is “inactive”.

**Q.** For `CCN1/C(=C/C(C)=O)Sc2ccc(OC)cc21`, which outcome is on record?
**A.** Its outcome is “inactive”.

**Q.** How did the outcome turn out when `CSc1nc(N)c2ncn([C@@H]3O[C@H](COP(=O)(O)OP(=O)(O)OP(=O)(O)O)[C@@H](O)[C@H]3O)c2n1` was run?
**A.** Its outcome is “inactive”.

**Q.** With `CN1C2CC(OC(=O)[C@H](CO)c3ccccc3)CC1C1OC12` (some centres not stated) as the compound, how does the outcome read?
**A.** Its outcome is “inactive”.

**Q.** How did the outcome turn out when `CCCCCCCCCCCCCCCCCC(=O)OC(CC(=O)O)C[N+](C)(C)C` (configuration not stated) was run?
**A.** The outcome was “inactive”.

**Q.** With `CN1C2CCC1CC(OC(=O)C(O)c1ccccc1)C2` (configuration not stated) as the compound, how does the outcome read?
**A.** Its outcome is “inactive”.

**Q.** With `CC(COc1ccc(/C=C/c2ccccc2)cc1)[N+](C)(C)C` (configuration not stated) as the compound, how does the outcome read?
**A.** Its outcome is “inactive”.

**Q.** How did the outcome turn out when `Nc1ncnc2c1ncn2[C@@H]1O[C@H](COP(=O)(O)OP(=O)(O)OP(=O)(O)OP(=O)(O)OC[C@@H]2O[C@H](n3cnc4c(N)ncnc43)[C@@H](O)[C@H]2O)[C@@H](O)[C@H]1O` was run?
**A.** The outcome was “inactive”.

**Q.** Which outcome does the source give for `OC[C@H]1O[C@@H](n2cnc3c(NC4CCCCC4)ncnc32)[C@H](O)[C@@H]1O` here?
**A.** Its outcome is “inactive”.

**Q.** Which outcome does the source give for `Cc1ccc(C(=O)O[C@H](C(=O)O)[C@@H](OC(=O)c2ccc(C)cc2)C(=O)O)cc1` (tested in a mixture with another compound) here?
**A.** Its outcome is “inactive”.

**Q.** Which outcome does the source give for `Fc1cccc(/C=N/N=C/c2cccc(F)c2)c1` here?
**A.** The outcome was “inactive”.

**Q.** With `CN1CCC[C@H]1c1cccnc1` as the compound, how does the outcome read?
**A.** Its outcome is “inactive”.

**Q.** With `CCCCCC(O)c1cccc(OCc2ccc3ccccc3n2)c1` (configuration not stated) as the compound, how does the outcome read?
**A.** The outcome was “inactive”.

**Q.** With `O=[N+]([O-])c1ccc(CSc2ncnc3c2ncn3[C@@H]2O[C@H](CO)[C@@H](O)[C@H]2O)cc1` as the compound, how does the outcome read?
**A.** Its outcome is “inactive”.

**Q.** How did the outcome turn out when `CC1OC1P(=O)(O)O` (configuration not stated) was run?
**A.** The outcome was “inactive”.

**Q.** Which outcome does the source give for `O=C(O)CNC(=O)C(CS)Cc1ccccc1` (configuration not stated) here?
**A.** Its outcome is “inactive”.

**Q.** `Cc1nc2sccn2c(=O)c1CCN1CCC(=C(c2ccccc2)c2ccc(F)cc2)CC1` was tested. Which outcome did it give?
**A.** The outcome was “inactive”.

**Q.** How did the outcome turn out when `O=C(O)[C@@H]1C[C@H](C(=O)O)N1` was run?
**A.** Its outcome is “inactive”.

**Q.** For `CC(C)ON([C@@H](C(=O)NO)C(C)C)S(=O)(=O)c1ccc(-c2ccccc2)cc1`, which outcome is on record?
**A.** The outcome was “inactive”.

**Q.** How did the outcome turn out when `C[N+](C)(C)CCOP(=O)(O)OP(=O)([O-])OC[C@H]1O[C@@H](n2ccc(N)nc2=O)[C@H](O)[C@@H]1O` was run?
**A.** Its outcome is “inactive”.

**Q.** Which outcome does the source give for `COc1ccc(NC(=O)/C=C/c2ccc(Cl)cc2)cc1` here?
**A.** The outcome was “inactive”.

**Q.** Which outcome does the source give for `NCCCCC(=O)O` here?
**A.** Its outcome is “inactive”.

**Q.** For `CCCCCCCCCCCCCCCCCC(=O)NCC(COP(=O)([O-])OCC[N+](C)(C)C)OCC` (configuration not stated), which outcome is on record?
**A.** Its outcome is “inactive”.

**Q.** `O=C(c1ccc(OCCCc2cnc[nH]2)cc1)C1CC1` was tested. Which outcome did it give?
**A.** The outcome was “inactive”.

**Q.** For `C#CCN1C(C)=C(C(=O)OC)C(c2cccc([N+](=O)[O-])c2)C(C(=O)OCC)=C1C` (configuration not stated), which outcome is on record?
**A.** Its outcome is “inactive”.
